Screening data deposited in PubChem by Johns Hopkins Ion Channel Center.
KCNQ2 enhance: enhances the rat KCNQ2 potassium channel | O88943 | B-score at 10 µM | hit rate 0.54% among 310,000 | AID 2239 | CHO-K1 KCNQ2, FluxOR thallium flux fluorescence; hits give high values;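 active = fluorescence ratio B-score at least 3 SD of library B-scores, with initial fluorescence B-score within 3 of them, cut at about 5.3 in these data; same plate scores as AID 2156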;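 note: B-score of peak minus minimum over baseline fluorescence ratio after K+ and Tl+ stimulus; positive B-score means potentiation of KCNQ2 with more thallium influx and brighter signal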
Target sequence (O88943 whole entry, looked up): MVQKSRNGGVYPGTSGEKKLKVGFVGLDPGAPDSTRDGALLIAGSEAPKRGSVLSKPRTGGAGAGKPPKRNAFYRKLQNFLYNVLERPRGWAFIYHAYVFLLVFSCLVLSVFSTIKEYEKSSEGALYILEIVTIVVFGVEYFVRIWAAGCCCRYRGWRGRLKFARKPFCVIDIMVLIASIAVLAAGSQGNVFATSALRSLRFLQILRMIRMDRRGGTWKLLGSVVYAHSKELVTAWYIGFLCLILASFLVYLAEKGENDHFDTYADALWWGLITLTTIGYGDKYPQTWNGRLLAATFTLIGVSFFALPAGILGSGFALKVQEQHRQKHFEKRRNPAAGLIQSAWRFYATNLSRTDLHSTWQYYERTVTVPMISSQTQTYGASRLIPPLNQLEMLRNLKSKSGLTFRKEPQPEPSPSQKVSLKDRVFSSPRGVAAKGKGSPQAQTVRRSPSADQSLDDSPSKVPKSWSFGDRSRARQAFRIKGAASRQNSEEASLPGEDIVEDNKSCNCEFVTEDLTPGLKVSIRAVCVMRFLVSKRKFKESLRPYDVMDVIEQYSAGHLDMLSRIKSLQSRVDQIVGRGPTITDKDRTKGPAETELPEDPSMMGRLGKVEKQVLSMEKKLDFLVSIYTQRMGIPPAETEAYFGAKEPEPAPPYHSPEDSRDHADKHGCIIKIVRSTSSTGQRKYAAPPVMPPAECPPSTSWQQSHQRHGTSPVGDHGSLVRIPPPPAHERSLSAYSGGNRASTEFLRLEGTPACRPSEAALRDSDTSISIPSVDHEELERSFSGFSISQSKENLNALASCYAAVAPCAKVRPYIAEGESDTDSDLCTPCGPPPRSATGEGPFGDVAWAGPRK
KCNQ2 inh: KCNQ2 (rat) channel inhibition | CHO-K1 KCNQ2, FluxOR thallium flux, 20 min; hits give low values | O88943 | B-score at 10 µM | hit rate 1.1% among 310,000;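 active = fluorescence ratio B-score at most minus 3 library SDs, with starting brightness B-score within 2 library SDs, cut at about -5.5 in these data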
KCNQ2 block conf: confirmation of rat KCNQ2 potassium channel inhibitors. shares compounds with KCNQ2 inh. AID 493025. activity change, negative = inhibition, % at 10 µM. hit rate 57% among 1,000. KCNQ2-expressing cells, thallium flux, inhibition; hits give low values;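 note: 0% = vehicle wells and values are ratio percent relative to vehicle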
KCNQ1 spec: human KCNQ1 activity in KCNQ2 inhibitor specificity screen; KCNQ1-expressing cells, FluxOR thallium flux fluorescence; hits give low values; hit rate 15% among 1,000; AID 493026; activity change, negative = inhibition, % at 10 µM; shares compounds with KCNQ2 inh;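 active = activity change at least 3 SD of negative controls below their mean in both duplicate wells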;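 note: CHO cells stably transfected with KCNQ1 and depolarized by potassium stimulus; peak minus minimum fluorescence over baseline after thallium addition; 0% = vehicle negative control and -100% = blank without thallium stimulus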
CHO Tl ctr: activity in parental CHO cells lacking KCNQ2 | thallium flux counter-screen; hits give low values | AID 493029 | hit rate 14% among 1,000 | shares compounds with KCNQ2 inh | activity change, % at 10 µM;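 note: 0% = vehicle negative controls with stimulus buffer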
KCNQ2 inh confirm: rat KCNQ2 inhibition confirmed by electrophysiology | shares compounds with KCNQ2 inh | KCNQ2-expressing cells, automated patch clamp current | calls only at 10 µM | hit rate 49% among 550 | AID 588531
* = called active by the depositor; i = inactive; · = no result given; + = active, no number. An excerpt weighted towards active compounds, which were near 1.6% of everything screened. Unless noted, the rule behind the calls is not given here.

SMILES	KCNQ2 enhance	KCNQ2 inh	KCNQ2 block conf	KCNQ1 spec	CHO Tl ctr	others
O=C(CNC(=O)c1[nH]cnc1C(=O)NC(c1ccccc1)c1ccccc1)OCc1ccccc1	·	i	·	·	·
COc1ccc(CN2C(=O)c3cccnc3C2=O)cc1S(=O)(=O)N1CCOc2ccc(C)cc21	·	i	·	·	·
CN(CC(=O)NCCc1ccc(S(N)(=O)=O)cc1)S(=O)(=O)c1ccc(Br)s1	·	i	·	·	·
CCN(CC)C(=O)c1cc2c(=O)c3cc(F)ccc3oc2nc1C	-9.6	-9.6*	-23%*	i	i	KCNQ2 inh confirm=+
O=C(CSc1ccc(F)cc1)Nc1ccc(N2CCOCC2)cc1	0.06	i	·	·	·
C=CCN1C(=O)c2ccc(C(=O)N(C)CC(=O)Nc3cccc(F)c3)cc2C1=O	·	i	·	·	·
CCN(CC(=O)Nc1ccccc1C(F)(F)F)C(=O)c1cc(-c2ccccc2)nn1-c1ccccc1	-9.3	-9.3*	i	i	i
COc1ccc(CCN2C(=O)CC(NNc3ccc([N+](=O)[O-])cc3)C2=O)cc1OC (stereo not drawn)	·	i	·	·	·
Cc1ccc(CN=c2c([N+](=O)[O-])nn(-c3cccc(C)c3)n2O)cc1	-7	-7*	-19%*	i	i	KCNQ2 inh confirm=i
COc1cccc(NC(=O)Nc2ccc(C(C)(C)C)cc2)c1	-8.7	-8.7*	i	i	i
COc1ccc(-c2cc(C(=O)N3CCCCCC3)c3cc(C)ccc3n2)cc1	-8.5	-8.5*	-30%*	i	i	KCNQ2 inh confirm=+
C=CCNC(=S)NNC(=O)c1ccc([N+](=O)[O-])cc1	·	i	·	·	·
Cc1cc(-c2nnc(-c3ccccc3)c(-c3ccccc3)n2)c(C)o1	-9.9	-9.9*	i	i	i
CC(C)CC(COCc1cccc(C(F)(F)F)c1)N1CCN(C(=O)c2cccc(C(F)(F)F)c2)CCC1=O (stereo not drawn)	·	i	·	·	·
COC(=O)Cc1ccc(NC(=S)N2CCN(c3ccc(F)cc3)CC2)cc1	2.1	i	·	·	·
COc1cc(C(=O)Nc2cc(-c3ccccc3)[nH]n2)cc(OC)c1OC	-6.6	-6.6*	-25%*	i	i	KCNQ2 inh confirm=i
Cc1ccc(C(=O)c2c(NC(=O)c3ccccc3C)sc(C)c2C)cc1	-11	-11*	-28%*	i	i	KCNQ2 inh confirm=i
CN(CC(=O)Nc1ccc(F)cc1[N+](=O)[O-])Cc1ccccc1	1.2	i	·	·	·
O=C(c1ccc(O)cc1)c1ccc(O)cc1O	1	i	·	·	·
Cc1cccc(/C(N)=N/OC(=O)N2c3ccccc3Sc3ccccc32)c1	-6.8	-6.8*	i	i	i
CN(C)CCN(C(=O)c1ccc2ccccc2c1)c1nc2c(F)cccc2s1	·	i	·	·	·
N#Cc1cccnc1Oc1ccccc1	0.42	i	·	·	·
COC(=O)c1c(-c2ccc(Br)cc2)csc1NC(=O)Cc1ccc(OC)c(OC)c1	·	i	·	·	·
COc1cc(/C=N/NC(=O)c2ccccc2O)ccc1OC(=O)CC1SC(=O)NC1=O (stereo not drawn)	0.76	i	·	·	·
O=C(CCn1c(=O)oc2ccccc21)N(Cc1ccccc1)c1ccccc1	-11	-11*	-32%*	i	i	KCNQ2 inh confirm=+
SMILES	KCNQ2 enhance	KCNQ2 inh	KCNQ2 block conf	KCNQ1 spec	CHO Tl ctr	others
C=C(C)C1CC=C(C)/C(=N/NC(=O)COc2cccc3ccccc23)C1 (stereo not drawn)	-9.2	-9.2*	i	i	i
CCOc1ccc(C(C)=O)cc1CN1C(=O)c2ccccc2S1(=O)=O	·	i	·	·	·
CCOc1ccc(C(C)NC(=S)NCc2ccc(F)cc2)cc1 (stereo not drawn)	2.9	i	·	·	·
O=[N+]([O-])c1ccc(Sc2cccc[n+]2[O-])c2nonc12	-15	-15*	-64%*	-57%*	-60%*	KCNQ2 inh confirm=i
O=C(NCc1ccco1)c1ccc(-c2ccccc2Cl)o1	-7.1	-7.1*	i	i	i
O=C(NC1CCCCC1)N1CCN(c2ccccc2Cl)CC1	·	i	·	·	·
Cc1ccccc1C(=O)N(Cc1cccs1)C1CCS(=O)(=O)C1 (stereo not drawn)	·	i	·	·	·
CC(C)C(NC(=O)c1ccccc1)C(=O)NCCc1ccccc1 (stereo not drawn)	·	i	·	·	·
CCSc1nnc(-c2cccc(S(=O)(=O)N(CC)CC)c2)n1Cc1ccccc1	-10	-10*	i	i	i
COc1ccc(C(=O)NCC(=O)OCC(=O)Nc2sccc2C#N)cc1OC	·	i	·	·	·
CC(=O)Nc1c(C)ccc(CNC(=O)COc2cc(C)ccc2C)c1C	1.8	i	·	·	·
O=c1c2c(nc3nc(NCc4cccc(Cl)c4)[nH]n13)CCC2	·	i	·	·	·
CCOC(=O)c1cc(=O)n2c(nc3ccccc32)[nH]1	2.2	i	·	·	·
Cc1ccc(C(=O)NCCC(=O)N2CCC3(CC2)NCCc2[nH]cnc23)cc1C	·	i	·	·	·
O=C(O)c1cccc(S(=O)(=O)N2CCC(n3nnc4cc(C(F)(F)F)ccc43)CC2)c1	0.83	i	·	·	·
Cc1ccc(C(=O)NCCCc2ccccc2)c(Cl)c1	·	i	·	·	·
Cc1ccc(-c2cc(C(=O)N3CC(C)OC(C)C3)c3ccccc3n2)o1 (stereo not drawn)	-11	-11*	-33%*	i	i	KCNQ2 inh confirm=+
Cc1[nH]c2ccccc2c1C(=O)C(=O)NC1CC1	1.6	i	·	·	·
CC(=O)Nc1ccc2c3c(cccc13)CC2	1.4	i	·	·	·
O=[N+]([O-])c1cccc(OCCN2CCC(Cc3ccccc3)CC2)c1	-8.2	-8.2*	i	i	i
COc1ccc(/C=N/NC(=O)c2cccnc2)cc1	·	i	·	·	·
COCC(C)NC(C(=O)Nc1ccc(C)c(Cl)c1)c1ccccc1 (stereo not drawn)	-6.8	-6.8*	i	i	i
CCN(CC)CC(=O)Nc1sc(C)c(C)c1C(=O)c1ccc(C)cc1	-6.6	-6.6*	i	i	i
CN(C)CCN(C)Cc1ccccc1Sc1cccc2ccccc12	·	i	·	·	·
CCc1nn(CC(=O)NCc2cccnc2)c(=O)c2cc3occc3n12	·	i	·	·	·
SMILES	KCNQ2 enhance	KCNQ2 inh	KCNQ2 block conf	KCNQ1 spec	CHO Tl ctr	others
O=C(COC(=O)c1ccc([N+](=O)[O-])o1)Nc1cccc(S(=O)(=O)N2CCCCC2)c1	0.25	i	·	·	·
CCSc1nnc(NC(=O)CC)s1	0.02	i	·	·	·
O=C(C1CC(=O)N(C2CCCCC2)C1)N1CCc2ccccc21 (stereo not drawn)	·	i	·	·	·
CN(C)S(=O)(=O)c1ccc(N2CCCC2)c(C(=O)NNC(=O)c2ccc(Br)cc2)c1	-10	-10*	-24%*	i	i	KCNQ2 inh confirm=+
CN(C)Cc1ccccc1COc1ccccc1	0.22	i	·	·	·
CN1CCN(c2nc(-c3ccc(Cl)cc3Cl)nc3ccccc23)CC1	0.21	i	·	·	·
CCCC(=O)OC1CCS(=O)(=O)c2sccc21 (stereo not drawn)	·	i	·	·	·
